Screening data from PubChem.
Sampled rows, rich in hits. Any-hit rate of the full collection: about 1.6%.
KCNQ2 inh: KCNQ2 (rat) channel inhibition; 1.1% of 310,000 active; CHO-K1 KCNQ2, FluxOR thallium flux, 20 min; stronger effect = lower value; B-score at 10 µM; O88943; AID 2156;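 active = fluorescence ratio B-score at most minus 3 library SDs, with starting brightness B-score within 2 library SDs, cut at about -5.5 in these data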
KCNQ2 enhance: KCNQ2 (rat) channel potentiation; 0.54% of 310,000 active; CHO-K1 KCNQ2, FluxOR thallium flux fluorescence; stronger effect = higher value; O88943; AID 2239; B-score at 10 µM;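 active = fluorescence ratio B-score at least 3 SD of library B-scores, with initial fluorescence B-score within 3 of them, cut at about 5.3 in these data; same plate scores as AID 2156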;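 note: B-score of peak minus minimum over baseline fluorescence ratio after K+ and Tl+ stimulus; positive B-score means potentiation of KCNQ2 with more thallium influx and brighter signal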
KCNQ2 inh conf: confirmation of rat KCNQ2 potassium channel inhibitors; shares compounds with KCNQ2 inh; KCNQ2-expressing cells, thallium flux, inhibition; stronger effect = lower value; activity change, negative = inhibition, % at 10 µM; 57% of 1,000 active; AID 493025;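 note: 0% = vehicle wells and values are ratio percent relative to vehicle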
KCNQ1 spec: KCNQ2 inhibitor that also affects human KCNQ1 channel | shares compounds with KCNQ2 inh | KCNQ1-expressing cells, FluxOR thallium flux fluorescence; stronger effect = lower value | activity change, negative = inhibition, % at 10 µM | 15% of 1,000 active;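 active = activity change at least 3 SD of negative controls below their mean in both duplicate wells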;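 note: CHO cells stably transfected with KCNQ1 and depolarized by potassium stimulus; peak minus minimum fluorescence over baseline after thallium addition; 0% = vehicle negative control and -100% = blank without thallium stimulus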
Target sequence (P51787 whole entry, looked up): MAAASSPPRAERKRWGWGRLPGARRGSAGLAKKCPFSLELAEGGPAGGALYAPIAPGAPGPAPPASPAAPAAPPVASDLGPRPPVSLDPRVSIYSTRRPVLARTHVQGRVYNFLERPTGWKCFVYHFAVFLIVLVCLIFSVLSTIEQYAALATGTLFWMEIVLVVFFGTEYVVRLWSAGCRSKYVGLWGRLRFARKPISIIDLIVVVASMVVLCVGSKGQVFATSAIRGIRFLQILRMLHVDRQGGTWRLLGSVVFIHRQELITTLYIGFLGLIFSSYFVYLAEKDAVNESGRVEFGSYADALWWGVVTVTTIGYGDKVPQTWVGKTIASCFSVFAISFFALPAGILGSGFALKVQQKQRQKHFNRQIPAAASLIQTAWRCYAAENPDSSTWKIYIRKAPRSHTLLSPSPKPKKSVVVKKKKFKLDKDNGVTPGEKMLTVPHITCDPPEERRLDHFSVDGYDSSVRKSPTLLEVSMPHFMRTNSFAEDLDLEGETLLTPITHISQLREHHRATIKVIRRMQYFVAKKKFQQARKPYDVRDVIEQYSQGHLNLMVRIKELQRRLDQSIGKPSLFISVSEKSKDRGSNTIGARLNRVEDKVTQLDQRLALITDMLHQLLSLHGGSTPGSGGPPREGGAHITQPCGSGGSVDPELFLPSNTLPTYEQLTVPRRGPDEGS
CHO parental ctr: activity in parental CHO cells lacking KCNQ2. activity change, % at 10 µM. 14% of 1,000 active. shares compounds with KCNQ2 inh. AID 493029. thallium flux counter-screen; stronger effect = lower value;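 note: 0% = vehicle negative controls with stimulus buffer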
KCNQ2 inh confirm: blocks rat KCNQ2 current in automated patch clamp; shares compounds with KCNQ2 inh; KCNQ2-expressing cells; calls only at 10 µM; 49% of 550 active
The depositor's hits bear a star; i = inactive; . = no result shown; + = active, no number. Unless noted, the rule behind the calls is not given here.

SMILES	KCNQ2 inh	KCNQ2 enhance	KCNQ2 inh conf	KCNQ1 spec	CHO parental ctr	others
Cc1ccccc1NC(=S)N1CCN(c2ccccc2Cl)CC1	i	.	.	.	.
Cc1ccc(CNC(=O)NC2CCCCC2)cc1	i	5.1	.	.	.
Cc1cccc(-n2nc3c(c2NC(=O)c2ccc(Br)o2)CSC3)c1	-9*	-9	-28%*	i	i	KCNQ2 inh confirm=i
O=C(COc1ccc(Br)cc1CNCCc1ccccc1)NCc1ccccc1	-7.6*	-7.6	-32%*	i	i	KCNQ2 inh confirm=+
CC12CC(NC(=O)N1c1cccc(C(=O)N3CCN(c4ccccc4)CC3)c1)c1ccccc1O2 (stereo not given)	-7.3*	-7.3	i	i	i
Cc1ccc(S(=O)(=O)N(CC(=O)NCCC2=CCCCC2)Cc2ccccc2)cc1	-11*	-11	-30%*	i	i	KCNQ2 inh confirm=i
Cc1cccc(N2C(=O)/C(=C\c3ccc(C(=O)O)cc3)c3ccccc3C2=O)c1	-9.1*	-9.1	-20%*	i	i	KCNQ2 inh confirm=i
O=C(CCn1cnc2ccccc21)N=Nc1c(O)[nH]c2ccccc12	i	1.4	.	.	.
COc1ccccc1CNC(=O)CN1C(=O)C(C)N(c2ccc(C)cc2)C1=O (stereo not given)	-7.5*	-7.5	i	i	i
CCOc1ccccc1C(=O)NCC(=O)Nc1ccc(-c2ccccc2)cc1	i	.	.	.	.
Cc1ccc2c(C)c(C(=O)N3CCN(c4ncccn4)CC3)oc2c1C	-8.6*	-8.6	-29%*	i	i	KCNQ2 inh confirm=+
COc1ccccc1/C=C/C(=O)OCC(=O)Nc1ccccc1Sc1ccccc1	-6.8*	-6.8	-30%*	i	i	KCNQ2 inh confirm=i
O=[N+]([O-])c1ccc(C2CCCC/C2=N/OCc2ccccc2F)c([N+](=O)[O-])c1 (stereo not given)	-10*	-10	-36%*	i	i	KCNQ2 inh confirm=i
CCOc1ccc(CCNC(=O)COC(=O)C2=NNC(=O)CC2)cc1OCC	i	.	.	.	.
COc1ccc(N(CC(=O)NCc2ccc(F)cc2)C(=O)Cn2nnc(-c3ccc(C)o3)n2)cc1OC	i	1.1	.	.	.
Cn1c(=O)n(C)c2cc(NC(=O)CSc3nc4ccccc4c(=O)[nH]3)ccc21	i	.	.	.	.
Cc1ccc(C)c(S(=O)(=O)Nc2ccc(O)cc2)c1	i	3.1	.	.	.
Cc1ccc(C(=O)NCC(c2ccco2)N2CCc3ccccc3C2)cc1C (stereo not given)	-8.8*	-8.8	-28%*	i	i
COc1cc(NC(=O)COc2ccc(Cl)cc2)ccc1NC(=O)C(C)C	i	.	.	.	.
O=S(=O)(c1ccc(F)c(F)c1)N1CCN(c2ccccn2)CC1	i	0.14	.	.	.
Brc1cccc(CN2CCCCCC2)c1	i	0.57	.	.	.
CNC(=O)C(=O)NCCN1CCN(S(=O)(=O)c2ccc3ccccc3c2)CC1	i	.	.	.	.
CC(=O)N/C(=C\c1ccc(C)o1)C(=O)NCc1ccccc1	i	.	.	.	.
CCOC(=O)c1c(-c2ccc(-c3ccccc3)cc2)csc1NC(=O)CNCCN(C)C	-8.8*	-8.8	i	i	i
NS(=O)(=O)c1ccc(CNC(=O)Cc2ccsc2)cc1	i	0.57	.	.	.
SMILES	KCNQ2 inh	KCNQ2 enhance	KCNQ2 inh conf	KCNQ1 spec	CHO parental ctr	others
COc1ccc(C(C)=O)cc1CSCC(=O)O	i	0.78	.	.	.
COc1ccc(-n2c(C)cc(/C=C3\SC(=S)N(Cc4ccco4)C3=O)c2C)cc1	i	.	.	.	.
COc1ccc(-c2cc(C(=O)N3CCOCC3)c3cc(C)ccc3n2)cc1	-7.2*	-7.2	-31%*	i	i	KCNQ2 inh confirm=+
CNS(=O)(=O)c1ccc2ccccc2c1	i	.	.	.	.
CCCN(CCC)CC(O)Cn1cc(/C=C/C(=O)c2cccs2)c2ccccc21 (stereo not given)	i	.	.	.	.
CCc1ccccc1NC(=O)/C(=C/c1ccco1)c1ccccc1	-7.7*	-7.7	-29%*	i	i	KCNQ2 inh confirm=+
Cc1noc(C)c1S(=O)(=O)N(Cc1ccccc1)C(C)C	i	.	.	.	.
O=C(Nc1cccc(S(=O)(=O)N2CCOCC2)c1)C1CCCN(C(=O)c2ccc(Cl)cc2)C1 (stereo not given)	i	0.88	.	.	.
CCNC(=S)Nc1ccc2c(c1)oc1ccccc12	i	1.9	.	.	.
Cc1ccc(S(=O)(=O)N(CC(=O)NCCC2=CCCCC2)Cc2ccccc2F)cc1	-7*	-7	i	i	i
COc1ccccc1NC(=O)c1cc(-c2cc(OC)c(OC)c(OC)c2)nc2ccccc12	-8.9*	-8.9	i	i	i
O=C(NCC(=O)N1CCCC(C(F)(F)F)C1)c1ccc(Oc2ccccc2)cc1 (stereo not given)	i	1.4	.	.	.
O=C(NC(NCC1CCCO1)C(Cl)(Cl)Cl)c1cccc2ccccc12 (stereo not given)	-8.6*	-8.6	i	i	i
Cc1ccccc1CNC(=O)c1ccccc1N(C)S(=O)(=O)c1ccccc1	-6.7*	-6.7	-40%*	-36%*	-28%*	KCNQ2 inh confirm=+
Cc1cccc(NC(=O)c2cccc(S(=O)(=O)NCc3ccccc3)c2)n1	i	.	.	.	.
Cc1cc(C)c[n+](CC(=O)c2c(C)cc(C)c([N+](=O)[O-])c2C)c1	i	.	.	.	.
O=C(N1CCN(c2ccc(F)cc2)CC1)C12CC3CC(CC(C3)C1)C2	i	.	.	.	.
CC(C(=O)N1CCCCC1)n1ncn2cccc2c1=O (stereo not given)	i	0.51	.	.	.
COc1ccc(Cl)cc1NS(=O)(=O)c1cccc(C(=O)NCCCN2CCCC2=O)c1	i	0.44	.	.	.
O=C1[C@@H]2Cc3c([nH]c4ccccc34)CN2C(=O)CN1CCCO	i	0.73	.	.	.
CCCOc1ccc(CNC(=O)c2ccc3nc(N4CCOCC4)sc3c2)cc1	i	1.9	.	.	.
C=CC[n+]1c(/C=C2\C=Cc3cc(C)ccc3N2CC)ccc2ccccc21	-9.8*	-9.8	i	i	i
O=C(/C=C/c1ccc([N+](=O)[O-])cc1)c1cccnc1	-9.9*	-9.9	i	i	i
CC(C)NS(=O)(=O)c1ccc(Oc2ncc(C(F)(F)F)cc2Cl)cc1	i	.	.	.	.
O=C(Cn1ccc(C(F)(F)F)n1)N=Nc1c(O)[nH]c2ccc(Br)cc12	-9.3*	-9.3	-27%*	i	i	KCNQ2 inh confirm=+
SMILES	KCNQ2 inh	KCNQ2 enhance	KCNQ2 inh conf	KCNQ1 spec	CHO parental ctr	others
CC1CCCN(CCCNC(=O)c2nn(C)c3c2CS(=O)(=O)c2ccccc2-3)C1 (stereo not given)	i	0.81	.	.	.
CC(SCc1ccccc1)C(=O)Nc1ccccc1F (stereo not given)	i	.	.	.	.
Cc1cc(C)c(C(=O)COC(=O)C2CCN(c3ccc(C(F)(F)F)cn3)CC2)cc1C	-10*	-10	i	i	i
O=C(NCC(c1ccco1)N1CCc2ccccc2C1)c1c(F)cccc1F (stereo not given)	i	0.53	.	.	.
CCOC(=O)c1sc(=S)n(C)c1NC(=O)c1ccccc1	i	.	.	.	.
C=CCN1C(=O)c2ccc(C(=O)N(CC)CC(=O)Nc3c(F)cccc3F)cc2C1=O	i	.	.	.	.
CC1CCCC(NC(=O)c2cccc(S(=O)(=O)N3CCN(c4ccccc4)CC3)c2)C1C (stereo not given)	i	0.32	.	.	.
COc1ccc(OC(=O)c2ccc(OC)c(S(=O)(=O)N3CCOCC3)c2)cc1	i	0.01	.	.	.
C/C(CCN1CCc2nc(-c3ccccc3)c(-c3ccccc3)cc2C1)=N\O[C@@H](C)c1cc(-c2c(C)cc(C)cc2C)no1	i	.	.	.	.
